High-throughput results as filed in PubChem BioAssay.
A selection: hits, their analogues and other compounds. The true share with any hit is near 19%.
DT40 TDP1 CPT = DT40-hTDP1 cell growth loss with CPT | 420,000 tested, 12% active | chicken DT40 Tdp1-/-;hTDP1 cells + 20 nM CPT, ATP luminescence, 48 h | Potency, µM (titrated, usually from 46.2 µM), most hits filed as inhibitors; also: nearly all actives have a fitted effect of over 55% in size
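Chicken DT40 Tdp1-/- cells stably complemented with human TDP1 were seeded at 400 cells/well in medium containing 20 nM camptothecin, exposed to pin-transferred compounds, and grown at 37 °C for at least 48 hr. Viability was read as ATP luminescence.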
RORg inh = inhibitors of mouse ROR gamma transcriptional activity; P51450; AID 2551; 310,000 tested, 5.4% active; Drosophila S2 Gal4-RORgamma UAS-luciferase reporter, 20 h; Potency, µM (highest dose often 53.6 µM), actives largely listed as inhibitors; also: nearly all actives have a fitted effect of over 60% in size
Target sequence (P51450 whole entry, looked up, the tested form may be a part): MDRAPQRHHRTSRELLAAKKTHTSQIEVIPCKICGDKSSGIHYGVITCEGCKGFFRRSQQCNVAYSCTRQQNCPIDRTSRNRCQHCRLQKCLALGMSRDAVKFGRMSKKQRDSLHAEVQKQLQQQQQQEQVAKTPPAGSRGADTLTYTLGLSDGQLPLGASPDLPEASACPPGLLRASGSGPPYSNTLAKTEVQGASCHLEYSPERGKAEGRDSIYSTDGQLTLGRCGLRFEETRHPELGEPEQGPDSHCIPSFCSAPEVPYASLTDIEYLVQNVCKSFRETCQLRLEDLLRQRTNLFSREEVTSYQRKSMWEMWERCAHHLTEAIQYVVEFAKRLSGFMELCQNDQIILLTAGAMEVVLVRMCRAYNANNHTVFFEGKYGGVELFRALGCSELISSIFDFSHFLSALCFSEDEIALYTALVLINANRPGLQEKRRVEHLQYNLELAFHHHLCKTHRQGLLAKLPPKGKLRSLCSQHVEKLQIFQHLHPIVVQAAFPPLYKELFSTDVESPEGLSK
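Compounds are pin-transferred onto Drosophila Schneider cells expressing a copper-inducible Gal4–ROR gamma transactivation domain fusion. After 1 hr, copper sulfate is added to 700 uM final; luciferase is read 20 hr later.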
TDP1 cell noCPT = qHTS for Inhibitors of human tyrosyl-DNA phosphodiesterase 1 (TDP1): qHTS in cells in absence of CPT; 420,000 tested, 15% active; DT40 Tdp1-/- hTDP1 cells, no CPT, ATP luminescence, 48 h; Potency, µM (series often up to 46.2 µM), most hits filed as inhibitors; also: nearly all actives have a fitted effect of over 55% in size
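Chicken DT40 Tdp1-/- cells complemented with human TDP1, screened without camptothecin (DMSO vehicle only), 400 cells/well. Compounds pin-transferred, cells incubated at 37 °C for at least 48 hr. Growth read as ATP-dependent luminescence (CellTiter-Glo, 30 min at RT).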
TDP1 inh = TDP1 (human) enzyme inhibition | Q9NUW8 | recombinant TDP1, AlphaScreen DNA substrate cleavage | Potency, µM (highest dose often 130 µM), most hits filed as inhibitors | 350,000 tested, 0.28% active | AID 485290; also: nearly all actives have a fitted effect of over 40% in size
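Recombinant E. coli-expressed Tdp1 (1 nM) preincubated with compound 15 min at RT, then 5'-biotin/3'-phosphotyrosine-FITC DNA substrate (15 nM) added for 5 min. AlphaScreen beads (10 ug/ml) added, 10 min RT; tyrosine-FITC cleavage read as signal loss.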
Gal4-VP16 FLuc = counter-screen for ROR gamma inhibitors: Gal4-VP16 reporter | AID 2546 | Drosophila S2 Gal4-VP16 UAS-luciferase, luminescence, 20 h | Potency, µM (doses to about 53.6 µM), most hits filed as inhibitors | 310,000 tested, 3.5% active;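 also: Gal4-VP16 expression switched on by copper sulfate through the metallothionein promoter; nearly all actives have a fitted effect of over 50% in size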
A number is an active result; . = inactive; ? = inconclusive; / = not tested or not shown; [ ] = remark or other dose. Calls follow the shape of the dose curve; as a rule, active = well fitted curve in the direction sought with a large enough effect; inconclusive = small, poorly fitted or top-dose-only effect, or another doubt; inactive = no such curve, though single readings can be large; an effect the other way counts as inactive or inconclusive.

SMILES	DT40 TDP1 CPT	RORg inh	TDP1 cell noCPT	TDP1 inh	Gal4-VP16 FLuc
COc1ccc(NC(=O)CN(C)C(=O)c2cccc(Oc3ccccc3)c2)cc1	?	/	?	.	/
COc1ccc(F)cc1C(=O)C1CCCN(Cc2cccn2-c2ccccn2)C1 (stereo not given)	?	.	16µM	.	.
CCOC(=O)C1CCN(Cc2cn3c(-c4ccc(OC)cc4)nnc3s2)CC1	20.6µM	/	?	.	/
O=C(O)CCN(Cc1ccccc1)S(=O)(=O)c1ccc(Cl)cc1F	.	.	.	.	.
CC(=O)c1ccc(NC(=S)NC(C)c2ccc(Cl)cc2Cl)cc1 (stereo not given)	?	11.2µM	29.1µM	.	.
Cc1ccc(-n2ncc3c(Nc4cccc(Cl)c4)ncnc32)c(C)c1	?	/	?	.	/
COc1nc(NCCc2ccc(OC)c(OC)c2)nc(Nc2ccccc2)n1	15µM	?	?	/	.
CSc1nnc(-c2cccc(NC(=O)c3ccccc3)c2)n1C	.	.	.	.	.
COc1cccc(NS(=O)(=O)c2ccc(Br)s2)c1	.	3.5µM	.	.	4.5µM
O=C1CC(c2cccc([N+](=O)[O-])c2)c2c(ccc3ccccc23)N1 (stereo not given)	13µM	.	8.2µM	.	.
CCOC(=O)c1ccc(NS(=O)(=O)c2c(C)nc3sccn3c2=O)cc1	16.4µM	?	16.4µM	/	.
Nc1nc(-c2ccc([N+](=O)[O-])cc2)cs1	.	?	.	.	.
Cc1cccc(-n2c3nc(=O)n(C)c(=O)c-3cc3c(Cl)cccc32)c1C	.	/	.	.	/
CC(/C=C/c1ccccc1F)=N\NC(=O)c1ccc(Cl)cc1	14.6µM	.	14.6µM	.	.
CC(=O)c1cccc(S(=O)(=O)NCC(c2ccco2)N2CCCCC2)c1 (stereo not given)	?	?	16µM	.	.
CC(C)c1ccc(NC(=O)COc2ccccn2)cc1	.	.	.	.	.
NC(=O)c1ccccc1NC(=O)C1CCCN(c2ncnc3onc(-c4ccc(F)cc4)c23)C1 (stereo not given)	13µM	/	14.6µM	.	/
Cc1ccnc2c1ccc1ccccc12	.	.	.	/	.
Cc1nn(-c2ccc(C(=O)O)cc2)c(N)c1-c1ccccc1	.	10µM	?	.	?
N#Cc1c(F)cccc1N1CCN(Cc2ccc3c(c2)OCO3)CC1	16µM	.	?	.[0.0935 µM]	.
Cc1ccc(NC(=O)Nc2nnc(N(C)Cc3ccccc3)s2)cc1	.	/	.	.	/
CCOc1ccc(NC(=O)NC(C)CC)cc1 (stereo not given)	?	.	18µM	.	.
O=Cc1cc([N+](=O)[O-])ccc1N1CCOCC1	.	.	.	.	.
CC1CCC(NC(=O)c2ccc3c(c2)OCO3)CC1 (stereo not given)	?	10µM	.	.	?
Cc1cc2cc(CNC(=O)Cc3cccs3)ccc2n1C	8.2µM	.	?	/	.
SMILES	DT40 TDP1 CPT	RORg inh	TDP1 cell noCPT	TDP1 inh	Gal4-VP16 FLuc
Cc1ccc(CNc2ncnc3c2cnn3-c2ccc(C)cc2C)cc1	?	/	?	.	/
COc1cc([C@@H]2[C@H]3CNCC=C3C(C#N)=C(N)C2(C#N)C#N)ccc1OC(C)C	9.2µM	.	?	.	.
Cc1cc(C)nc(Sc2ncnc3c2oc2ccccc23)n1	?	.	23µM	.	.
CN1CCN(c2ncc3c(n2)CCN(Cc2ccc(Br)s2)C3)CC1	23µM	/	15µM	.	/
Cc1ccc(OCC(=O)Nc2ccc3nc(Nc4cccc(Cl)c4)cc(C)c3c2)cc1	.	/	.	.	/
COc1cc(CN2C[C@@H](CO)O[C@@H](n3cnc4c(N5CCN(c6ccccc6)CC5)ncnc43)C2)cc(OC)c1OC	18µM	/	15µM	/	/
O=C(OCc1ccccc1Cl)c1ccc(-c2nnn(Cc3ccc(F)cc3)n2)cc1	.	/	.	.	/
Cc1ccccc1CN(c1ccc(C(=O)N2CCN(C)CC2)cc1)S(C)(=O)=O	.	/	.	/	/
CCOc1ccc(S(=O)(=O)N2CCC(n3c(C)nc4cccnc43)CC2)cc1	21µM	/	12µM	.	/
CCOC(=O)C1=CCN(S(=O)(=O)c2ccccc2F)C1c1ccc(C)cc1 (stereo not given)	.	/	.	/	/
Cc1cccc(/C=C2/Sc3ccc(C(=O)NCCCN4CCOCC4)cc3NC2=O)c1	/	?	/	.	?
CC(C)CN(C(=O)COC(=O)c1cc2c(s1)CCC2)C1CCS(=O)(=O)C1 (stereo not given)	.	.	.	13µM	.
O=C1Nc2cc(C(=O)NCCCN3CCCC3)ccc2S/C1=C/c1cccc(Cl)c1	6.5µM	/	?	/	/
COc1ccc(C(=O)N/N=C(\N)c2cc3ccccc3oc2=O)cc1	?	0.89µM	?	.[0.0935 µM]	?
CN1CCC(N(C)S(=O)(=O)c2ccc(NC(=O)COc3cccc(C(F)(F)F)c3)cc2)CC1	?	/	?	.	/
Cc1cc(=O)c(C(=O)O)cn1-c1ccc(C(C)C)cc1	.	.	.	.	.
CCOC(=O)c1cccc(NC(=O)CCc2nnc3ccc(N4CCCCC4)nn23)c1	?	.	.	.	.
CCOc1ccc(-n2c(C)c(C(C)=O)c(C(C)=O)c2C)cc1	?	.	?	.	.
O=C1C[C@H](c2ccccc2)[C@@H](c2ccc(Br)cc2)O1	/	.[10 µM]	/	.[21 µM]	.[10 µM]
Cc1ccc(-c2noc(CN(C(=O)c3cccs3)C(C)C)n2)cc1	?	.	?	.	.
O=C(NCc1ccccc1Cl)C1CCCN(c2ncnc3onc(-c4ccc(F)cc4)c23)C1 (stereo not given)	?	/	16µM	.	/
CC(C)(C)c1ccc(NC(=O)c2cc(C3CCCN(S(=O)(=O)c4cccc5cccnc45)C3)on2)cc1 (stereo not given)	23µM	/	12µM	/	/
O=C(/C=C/c1ccco1)NC(=S)Nc1ccccc1N1CCCC1	?	?	20.6µM	.	?
CCC1=NN2C(=N)/C(=C\c3cccn3-c3ccc(C)c(C)c3)C(=O)N=C2S1	.	28µM	.	.	.
C[C@H](CO)N1C[C@H](C)[C@@H](CN(C)C(=O)Nc2ccc(C(F)(F)F)cc2)Oc2c(NC(=O)C3CCCCC3)cccc2C1=O	?	/	?	.	/
